Several values for one entry are separate records, joined by “and”; a condition that tells them apart may be missing. Equal values may be shown once. Some structures have more than one record in an assay (separate samples or runs), and their calls can disagree. Activity calls are given as the source filed them. Rule for the calls: active = hit-call score of the fitted dose curve at least 0.9, where 1 is the maximum; inactive = score below 0.9.

Read-out in experiment [1]: Human Leukocyte Antigen - DR isotype (HLADR), HLA-DRA (gene 3122)
In words: BSK_3C_HLADR: BioMAP Diversity Plus: 3C Assay for Human Leukocyte Antigen - DR isotype (HLADR) Biomarker Activity (AID 2283019). As to conditions: primary human endothelial cells (HUVEC); actives raise or lower the signal. An outline of the steps:
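ELISA readout of surface HLA-DR on human umbilical vein endothelium, taken 24 h after chemical treatment. Gain- and loss-of-signal were both fitted relative to DMSO.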

A short description of experiment [2]: BSK_3C_Vis: BioMAP Diversity Plus: 3C Assay for Morphology Visualization (AID 2283025).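 Note: light microscopy image of cell morphology used as background control; fitted both ways so gain or loss versus DMSO counts.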 As to conditions: primary human endothelial cells (HUVEC). An outline of the steps: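 Chemicals were added to primary human umbilical vein endothelium, cells were incubated 24 h, and morphology was then visualized by light microscopy. Gain or loss of signal was fitted bidirectionally relative to DMSO.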

Read-out in experiment [3]: Human Leukocyte Antigen - DR isotype (HLADR), HLA-DRA (gene 3122)
The experiment is described as follows: BSK_BE3C_HLADR: BioMAP Diversity Plus: BE3C Assay for Human Leukocyte Antigen - DR isotype (HLADR) Biomarker Activity (AID 2283032). As to conditions: primary human bronchial epithelial cells; actives raise or lower the signal. An outline of the steps: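 ELISA read-out of HLA-DR on human lung bronchial epithelial primary cells, measured 24 h post-dosing. Both increases and decreases were scored relative to DMSO vehicle.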

Read-out in experiment [4]: Interleukin-8 (IL8), CXCL8 (gene 3576)
The experiment is described as follows: BSK_CASM3C_IL8: BioMAP Diversity Plus: CASM3C Assay for Interleukin-8 (IL8) Biomarker Activity (AID 2283042).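 Note: IL-8 protein level quantified by ELISA.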 As to conditions: primary human coronary artery smooth muscle cells; actives raise or lower the signal.

Read-out in experiment [5]: Monokine induced gamma interferon (MIG), CXCL9 (gene 4283)
In words: BSK_CASM3C_MIG: BioMAP Diversity Plus: CASM3C Assay for Monokine induced gamma interferon (MIG) Biomarker Activity (AID 2283048).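 Note: MIG protein level measured by ELISA.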 As to conditions: primary human coronary artery smooth muscle cells; actives raise or lower the signal.

Read-out in experiment [6]: Urokinase-type plasminogen activator receptor (uPAR), PLAUR (gene 5329)
In words: BSK_CASM3C_uPAR: BioMAP Diversity Plus: CASM3C Assay for Urokinase-type plasminogen activator receptor (uPAR) Biomarker Activity (AID 2283054).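 Note: cell-surface uPAR protein level quantified by ELISA.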 As to conditions: primary human coronary artery smooth muscle cells; actives raise or lower the signal.

Read-out in experiment [7]: Intercellular Adhesion Molecule 1 (ICAM1), ICAM1 (gene 3383)
The experiment is described as follows: BSK_KF3CT_ICAM1: BioMAP Diversity Plus: KF3CT Assay for Intercellular Adhesion Molecule 1 (ICAM1) Biomarker Activity (AID 2283067). As to conditions: primary human keratinocytes with fibroblasts; actives raise or lower the signal. An outline of the steps: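 ICAM-1 levels are measured by ELISA 24 h after dosing a primary human co-culture of keratinocytes and foreskin fibroblasts. Activity in either direction is fitted relative to DMSO vehicle.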

Read-out in experiment [8]: Macrophage colony-stimulating factor (MCSF), CSF1 (gene 1435)
The experiment is described as follows: BSK_LPS_MCSF: BioMAP Diversity Plus: LPS Assay for Macrophage colony-stimulating factor (MCSF) Biomarker Activity (AID 2283083). As to conditions: primary human HUVEC with PBMC; actives raise or lower the signal. An outline of the steps:
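ELISA readout of M-CSF after 24 h compound exposure in a human endothelial/PBMC co-culture. Activity, in either direction, is fitted relative to DMSO vehicle.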

Read-out in experiment [9]: Tissue Factor, F3 (gene 2152)
In words: BSK_LPS_TissueFactor: BioMAP Diversity Plus: LPS Assay for Tissue Factor Biomarker Activity (AID 2283084). As to conditions: primary human HUVEC with PBMC; actives raise or lower the signal. An outline of the steps: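 ELISA signal for cell-surface Tissue Factor (CD142) was read 24 h after compound dosing of an LPS-stimulated human endothelial–PBMC primary co-culture. Gain or loss of signal was scored relative to DMSO.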

Read-out in experiment [10]: Vascular cell adhesion molecule 1 (VCAM1), VCAM1 (gene 7412)
The experiment is described as follows: BSK_LPS_VCAM1: BioMAP Diversity Plus: LPS Assay for Vascular cell adhesion molecule 1 (VCAM1) Biomarker Activity (AID 2283086). As to conditions: primary human HUVEC with PBMC; actives raise or lower the signal. An outline of the steps: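 HUVEC + PBMC co-culture, LPS system; compound 24 h; VCAM-1 by ELISA; bidirectional fit vs DMSO control; parallel SRB (0.1%, TCA-fixed, 560 nm) for cytotoxicity.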

Read-out in experiment [11]: CD40, CD40 (gene 958)
The experiment is described as follows: BSK_SAg_CD40: BioMAP Diversity Plus: SAg Assay for CD40 Biomarker Activity (AID 2283088). As to conditions: primary human HUVEC with PBMC; actives raise or lower the signal. An outline of the steps:
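Compounds were dosed onto a human primary endothelial–PBMC co-culture, and after 24 h CD40 was quantified by ELISA using a fluorescence signal. Activity in either direction was fitted relative to DMSO.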

Read-out in experiment [12]: Monocyte Chemoattractant Protein-1 (MCP1), CCL2 (gene 6347)
In words: BSK_SAg_MCP1: BioMAP Diversity Plus: SAg Assay for Monocyte Chemoattractant Protein-1 (MCP1) Biomarker Activity (AID 2283090). As to conditions: primary human HUVEC with PBMC; actives raise or lower the signal. An outline of the steps: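 MCP-1 levels in the endothelial–PBMC SAg co-culture were quantified by ELISA at 24 h post-dosing; both increases and decreases versus DMSO scored. Cytotoxicity monitored by SRB total protein in parallel cultures.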

Read-out in experiment [13]: Monokine induced gamma interferon (MIG), CXCL9 (gene 4283)
In words: BSK_SAg_MIG: BioMAP Diversity Plus: SAg Assay for Monokine induced gamma interferon (MIG) Biomarker Activity (AID 2283092). As to conditions: primary human HUVEC with PBMC; actives raise or lower the signal. An outline of the steps: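 Endothelial cells and PBMC were co-cultured, exposed to test chemicals, and sampled 24 h later. MIG was measured by ELISA, and responses were fitted in both directions relative to DMSO.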

Read-out in experiment [14]: Interleukin-8 (IL8), CXCL8 (gene 3576)
The experiment is described as follows: BSK_SAg_IL8: BioMAP Diversity Plus: SAg Assay for Interleukin-8 (IL8) Biomarker Activity (AID 2283094). As to conditions: primary human HUVEC with PBMC; actives raise or lower the signal. An outline of the steps: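 ELISA read-out of IL-8 in a primary human vascular co-culture (umbilical vein endothelium plus PBMC), taken 24 h after compound addition. Values derive from bidirectional fits against DMSO negative controls.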

Experiment [15] can be described thus: BSK_SAg_Proliferation: Cell Proliferation Assessment in the BioMAP Diversity Plus: SAg Assay (AID 2283095).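 Note: relative cell number as total protein by SRB absorbance in sub-confluent culture.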 As to conditions: primary human HUVEC with PBMC. An outline of the steps: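 Cells (endothelium plus PBMC, human primary) were dosed with chemical, cultured 96 h, fixed in 10% TCA and stained with 0.1% SRB. Absorbance at 560 nm gave relative protein, fitted bidirectionally relative to DMSO.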

Experiment [16] is described as follows: BSK_BT_Bcell_Proliferation: Viability Assessment in the BioMAP Diversity Plus: BT Assay for B cell Proliferation (AID 2284227). As to conditions: primary human B cells with PBMC. An outline of the steps: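 Read-out is absorbance at 560 nm from sulforhodamine B staining of total protein, reflecting relative cell numbers in a human B cell and PBMC co-culture after 72 h of chemical exposure. Values were referenced to DMSO.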

Read-out in experiment [17]: Interleukin 17A (IL17A), IL17A (gene 3605)
The experiment is described as follows: BSK_BT_xIL17A: BioMAP Diversity Plus: BT Assay for Interleukin 17A (IL17A) Biomarker Activity (AID 2284229). As to conditions: primary human B cells with PBMC. An outline of the steps: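 Secreted IL-17A was the measured endpoint, read by Luminex xMAP multiplex in supernatants of a human B cell/PBMC co-culture harvested 24 h after chemical dosing. Signal increase relative to DMSO defined activity.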

Read-out in experiment [18]: Collagen III, COL3A1 (gene 1281)
The experiment is described as follows: BSK_MyoF_CollagenIII: BioMAP Diversity Plus: MyoF Assay for Collagen III Biomarker Activity (AID 2284239). As to conditions: primary human lung fibroblasts. An outline of the steps: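 ELISA read-out of collagen III from human lung fibroblasts after 24 h of chemical treatment. The DMSO control served as negative control and baseline, with values fitted in the positive direction.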

Read-out in experiment [19]: Interleukin 2 (IL2), IL2 (gene 3558)
The experiment is described as follows: BSK_BT_xIL2: BioMAP Diversity Plus: BT Assay for Interleukin 2 (IL2) Biomarker Activity (AID 2284245). As to conditions: primary human B cells with PBMC. An outline of the steps:
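B cell + PBMC co-culture (human primary), compound added, 24 h incubation; secreted IL-2 measured multiplexed on Luminex xMAP; gain-of-signal fit vs DMSO.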

Read-out in experiment [20]: Matrix Metallopeptidase 1 (MMP1), MMP1 (gene 4312)
The experiment is described as follows: BSK_MyoF_MMP1: BioMAP Diversity Plus: MyoF Assay for Matrix Metallopeptidase 1 (MMP1) Biomarker Activity (AID 2284268). As to conditions: primary human lung fibroblasts. An outline of the steps:
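Lung fibroblast cultures were dosed with test chemicals and, after 24 h, MMP1 levels were measured by ELISA; responses were referenced to DMSO and analysed for increases.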

As to `O=C(O)CCCc1ccc(N(CCCl)CCCl)cc1`, the AC50 in [1] was 15.8 µM (active) and 13.4 µM (active); in [2], 38.9 µM (active) and 38.6 µM (active); in experiment [3], 22 µM (active) and 29.6 µM (active); in experiment [4], 20 µM (active); in experiment [5], 30.8 µM (active) and 20 µM (active); in experiment [6], 30.6 µM (active) and 20 µM (active). In addition, the concentration at half-maximal activity (AC50) is 20 µM (active) in [7]; 17.7 µM (active) and 20 µM (active) in experiment [8]; 20 µM (active) and 12.5 µM (active) in [9]; 20 µM (active) and 28.3 µM (active) in [10]; 20 µM (active) in [11]; 20 µM (active) and 27.2 µM (active) in experiment [12]. The half-maximal activity concentration (AC50) in experiment [14] is 20 µM (active) and 10.2 µM (active); in experiment [15], 16.4 µM (active) and 12.2 µM (active); in [16], 12.7 µM (active) and 13 µM (active); in experiment [17], 15 µM (active); in [18] it was 20 µM (active); in [19], 35.5 µM (active). Moreover, the half-maximal activity concentration (AC50) in experiment [20] was 30.6 µM (active). In addition, the result in [13], in [17], in [18], in experiment [19] and in experiment [20] was inactive.

In the case of `Cc1ccc(OP(=O)(Oc2ccc(C)cc2)Oc2ccc(C)cc2)cc1` (tested in a mixture with another compound), the AC50 in experiment [1] was 20 µM (active); in experiment [2] it was 37.5 µM (active); in experiment [6], 1.11 µM (active); in experiment [8] it was 16.1 µM (active); in [11], 20 µM (active); in experiment [12] it was 20 µM (active). Also, the half-maximal activity concentration (AC50) is 10.6 µM (active) in experiment [14]; 9.42 µM (active) in [15]; 14.1 µM (active) in [17]; 20 µM (active) in experiment [19]; 27.6 µM (active) in experiment [20]. Besides, the result in experiment [3], in experiment [4], in experiment [5], in [7], in [9] and in experiment [10] was inactive. The outcome in [13], in [16] and in experiment [18] was inactive.

In the case of `O=[N+]([O-])C=Cc1ccccc1`, the AC50 was 2.15 µM (active) in experiment [1]; 8.8 µM (active) in experiment [2]; 1.56 µM (active) in [3]; 20 µM (active) in experiment [4]; 27.1 µM (active) in experiment [5]; 8.89 µM (active) in [6]. The half-maximal activity concentration (AC50) in experiment [7] was 6.1 µM (active); in experiment [8] it was 10.8 µM (active); in [9] it was 10.7 µM (active); in [10] it was 8.21 µM (active); in experiment [11], 20 µM (active); in experiment [12], 20 µM (active). Moreover, the AC50 was 20 µM (active) in experiment [13]; 11.3 µM (active) in experiment [14]; 3.07 µM (active) in experiment [15]; 6.33 µM (active) in experiment [16]; 5.44 µM (active) in experiment [17]; 13.8 µM (active) in experiment [18]. Further, in experiment [19], the half-maximal activity concentration (AC50) was 6.08 µM (active). Further, in experiment [20], the result was inactive.

Source of the values: PubChem BioAssay (EPA / NIEHS).
